Experimental data taken from PubChem BioAssay AID743395 (Broad Institute, 2014).
In all, about 1,200 compounds went through this assay and about 480 (40%) were called active. The set was probably picked from earlier hits. These entries were drawn from the full list. Results with a measured potency or affinity are listed apart. Unmarked numbers belong to inactive results. No rule for the calls is given here.

assay: viability loss in human hepatoma cells – cell-based, CellTiter-Glo luminescence, cherry-pick, set 2, cytotoxicity control, dose response (AID 743395); conditions: HepG2 viability, CellTiter-Glo ATP luminescence, 72 h; series mostly up to 26 µM; activity change, negative = cytotoxicity: at the top concentration;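 also: 0% = neutral control wells and -100% = positive control wells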

| SMILES | activity change, negative = cytotoxicity |
| --- | --- |
| Cc1ccc(C(=O)OCC(=O)NCc2cc(C)c(O)c(C)c2)cc1S(=O)(=O)N1CCCCC1 | 6.09% |
| CC(OC(=O)CCCC(=O)Nc1ccc(F)cc1)C(=O)c1ccccc1 (stereo unspecified) | 10.3% |
| CC1Cc2ccccc2N1S(=O)(=O)c1cccc(C(=O)N2CCN(c3ncccn3)CC2)c1 (stereo unspecified) | -22.5% |
| COc1ccccc1N1CCN(C(CNS(=O)(=O)c2cccs2)c2cccnc2)CC1 (stereo unspecified) | -8.06% |
| CN(C[C@H](Cc1ccccc1)N(C[C@H](Cc1ccccc1)N(CCC(C)(C)C)N=O)N=O)N=O | -0.701% |
| O=C1c2cccc3c(O)ccc(c23)C(=O)N1c1ccc(Cl)cc1 | -9.52% |
| N#CC1=C(N)OC2=C(CCc3ccccc32)C1c1ccccc1Cl (stereo unspecified) | 3.32% |
| COc1nc(N)nc(NC(=O)c2cccs2)c1N=O | -14.8% |
| Cc1ccc(Cc2c(-c3ccc(C)cc3)nc3c(C)cc(Br)cn23)cc1 | -4.39% |
| CC(C)(C)NC(=O)c1cccc2c1-c1ccccc1C2=O | -12.1% [at 8 µM] |
| CC1=C(C(=O)NC2CCCCC2C)C2(CCC(C)CC2)OC1=O (stereo unspecified) | -13% |
| COc1ccc(C(C#N)CC(=O)c2ccc3c(c2)OCO3)cc1OC (stereo unspecified) | -3.73% |
| Cc1cc(Br)cn2c(Cc3ccsc3)c(-c3ccc(F)cc3)nc12 | 0.336% |
| COc1ccc(C(=O)Nc2ccc(NC(=O)c3cccc(F)c3)cn2)cc1 | -8.34% |
| Cc1cccc(OCC(=O)NNC(=O)c2ccc3nc[nH]c3c2)c1 | -11.2% |
| COc1ccc(NC(=O)c2ccc(OCC3CCCO3)cc2)cc1OC (stereo unspecified) | 0.664% |
| COc1ccc(C(=O)OCc2nc(N)nc(Nc3ccccc3C)n2)cc1OC | -13.4% |
| CC(OC(=O)c1ccc(Cl)nc1)C(=O)NC(C)(C)C (stereo unspecified) | -2.04% |
| NS(=O)(=O)c1cc(C2(O)NC(=O)c3ccccc32)ccc1Cl (stereo unspecified) | -3.58% |
| CCNC(=O)C[C@@H]1C=C[C@@H](NC(=O)NC2CCCCC2)[C@H](CO)O1 | -3.27% |
| O=C(CSC1=NCCN1)Nc1cccc([N+](=O)[O-])c1 | -21.5% |

| SMILES | activity change, negative = cytotoxicity |
| --- | --- |
| COc1ccc([C@@H]2[C@@H]3C(=O)N(C(C)(C)C)C(=O)[C@@H]3[C@]3(Cc4ccccc4)C(=O)N(c4ccc(C(F)(F)F)cc4)C(=O)N23)cc1 | -20.1% |
| CCc1ccccc1N(C)S(=O)(=O)c1ccc(-c2cc(C)no2)s1 | -15% |
| Cc1ccc(OCCC(=O)NNC(=O)c2ccc(Br)cc2)cc1 | -3.58% |
| CN(C)CCCN1c2ccccc2Sc2ccccc21 | -24.3% |
| O=C(NCCCN1CCOCC1)c1sc2cc(Cl)ccc2c1Cl | -1.96% |
| O=C(NCCCN1CCOCC1)c1cc(S(=O)(=O)N2CCOCC2)c(Cl)cc1Cl | -1.37% |
| COC(=O)C1CC23C=CCN4CCC5(c6ccccc6NC15C2C)C43 (stereo unspecified) | -14.9% |
| COc1ccc(C(=O)NCC(c2ccco2)N2CCc3ccccc32)cc1 (stereo unspecified) | -17.2% |
| COc1ccccc1NC(=O)C(=O)NCC(c1ccco1)N1CCc2ccccc21 (stereo unspecified) | 6.66% |
| CCCc1nc(SC2CCCC2)c2c(=O)n(C)c(=O)n(C)c2n1 | -17.4% |
| COc1ccc(NCC(=O)n2c(C)c(C)c3ccccc32)cc1 | -2.65% |
| COc1cc(OC)cc(C(=O)N2CC(=O)Nc3ccccc32)c1 | -14% |
| COc1ccc(/C=C2/CCCc3ccccc3C2=O)cc1 | -22.7% |
| COC(=O)c1cn(C(=O)c2ccc(C)cc2C)c2ccccc12 | -20.2% |
| O=C(NCc1cccnc1)c1cc(C2CCCCN2C(=O)CCCc2ccccc2)on1 (stereo unspecified) | -5.42% |
| COc1ccccc1/C=N/NC(=O)c1cc2c(OC)c(OC)ccc2[nH]1 | -8.24% |
| CCCOCCOC(=O)c1[nH]c2c(c1C)C(=O)CC(c1cc(OC)ccc1OC)C2 (stereo unspecified) | 1.47% |
| Cc1ccc(C)c(NC(=O)CCC(=O)N/N=C/c2cc([N+](=O)[O-])ccc2O)c1 | -10.3% |
| CN(CC(=O)Nc1ccc(Cl)c(C(F)(F)F)c1)C(=O)CCN1C(=O)C2CCCCC2C1=O (stereo unspecified) | -13.2% |
| CCOC(=O)c1nc(C)sc1-c1ccnn1S(=O)(=O)c1ccccc1C(F)(F)F | -0.592% |
| CC(=O)c1c(C)[nH]c(C(=O)OCC(=O)NCc2ccc(Cl)cc2)c1C | -21.3% |

| SMILES | activity change, negative = cytotoxicity |
| --- | --- |
| O=C1NCCc2c1[nH]c1ccc([N+](=O)[O-])cc21 | -20.4% |
| O=C(CCNC(=O)c1ccco1)Nc1nc(-c2ccccc2)cs1 | -11.4% |
| COc1cc(/C=C2\SC(=Nc3ccc(Cl)c(C(=O)O)c3)NC2=O)c(Br)c(Br)c1O | 4.23% |
| COc1ccc2c(c1)/C(=C/c1cc(OC)c(OC)c(OC)c1)C(=O)N2 | -24.9% |
| Cc1nn(C2CCS(=O)(=O)C2)c2nc(C3CC3)cc(C(=O)Nc3cccc(C#N)c3)c12 (stereo unspecified) | -19.7% |
| COc1ccc(C#Cc2ccc3c(c2)O[C@H](CN(C)C(=O)Nc2cccc(OC)c2)[C@H](C)CN([C@H](C)CO)S3(=O)=O)cc1 | -1.04% [at 23.5 µM] |
| COc1ccc(CNCC(=O)Nc2ccccc2-n2cccc2)cc1 | -13.8% |
| COc1ccc(NC(=O)C(=O)c2cn(CC(=O)N3CCCC3)c3ccccc23)cc1OC | -33.5% |
| CCCCNC(=O)c1onc(CSc2ccccc2C)c1C(=O)O | -8.72% |
| COc1cccc(C2=CC(c3ccccc3)n3nnnc3N2)c1 (stereo unspecified) | -18.3% |
| CCOc1cc(N2CCOCC2)c(OCC)cc1NC(=O)CN1C(=O)NC2(CCCCC2)C1=O | -3.62% |
| COCCCN=C1NN=C(c2cc(C)n(Cc3ccccc3Cl)c2C)CS1 | -14.4% |
| C[C@H]1CNC(=O)c2c(C(=O)Nc3ccc(CNC(=O)OC(C)(C)C)cc3)ncn21 | -3.46% |
| CC(=O)N(C)C[C@@H]1Oc2cc(C#Cc3ccc(F)cc3)ccc2S(=O)(=O)N([C@H](C)CO)C[C@@H]1C | -8.91% |
| C[C@H]1CN([C@@H](C)CO)S(=O)(=O)c2ccc(C#Cc3cccc(F)c3)cc2O[C@H]1CN(C)C(=O)NC1CCCCC1 | -26.2% |
| C[C@H](CO)N1C[C@H](C)[C@H](CN(C)C(=O)NC2CCCC2)Oc2cc(C#Cc3ccc(F)cc3)ccc2S1(=O)=O | -13.8% |
| C[C@@H]1CN([C@H](C)CO)S(=O)(=O)c2ccc(C#Cc3cccc(F)c3)cc2O[C@@H]1CN(C)C(=O)NC1CCCCC1 | -27.1% |
| C[C@H](CO)N1C[C@H](C)[C@H](CN(C)C(=O)NC2CCCCC2)Oc2cc(C#Cc3ccc(F)cc3)ccc2S1(=O)=O | -7.21% |
| C[C@H](CO)N1C[C@H](C)[C@@H](CN(C)C(=O)NC2CCCCC2)Oc2cc(C#Cc3ccc(F)cc3)ccc2S1(=O)=O | 15.3% |
